The source of these data is article PMC11006913.

Where a chain is given by its changes, count along the chain named.

Common to all, as to assay: PBM; 200 nM protein, PBS
Holding throughout (details): dsDNA, one strand shown

Assay [1] deals with HOXA4 (Homo sapiens, UniProt Q00056 201-287, W262R).
Assay [2] has as its target HOXC10 (Homo sapiens, UniProt Q9NYD6 254-340).
In assay [3] the target is PRRX1 (Homo sapiens, UniProt P54821 80-166, F113S).
The target in assay [4] is HOXA2 (Homo sapiens, UniProt O43364 129-215, R185T).
For assay [5], the target named is HOXA4 (Homo sapiens, UniProt Q00056 201-287, R217L).
The target of assay [6] is T1, NKX2-6 (Homo sapiens, UniProt A6NCS4 118-204).
T1 sequence: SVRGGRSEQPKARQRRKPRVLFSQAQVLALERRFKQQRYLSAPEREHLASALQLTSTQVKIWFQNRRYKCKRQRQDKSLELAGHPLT

Assay [7] addresses HOXA2 (Homo sapiens, UniProt O43364 129-215, R185K).
For assay [8], the target named is HOXA4 (Homo sapiens, UniProt Q00056 201-287).
For assay [9], the target named is HOXC10 (Homo sapiens, UniProt Q9NYD6 254-340, K271E).
Assay [10] has as its target T2, NKX2-6 (Homo sapiens, UniProt A6NCS4 118-204, F151L).
T2 sequence: T1 sequence with F34L

Assay [11] addresses HOXA2 (Homo sapiens, UniProt O43364 129-215, Y150S).
The target of assay [12] is HOXA4 (Homo sapiens, UniProt Q00056 201-287, W262F).
Assay [13] concerns the target PRRX1 (Homo sapiens, UniProt P54821 80-166).
For assay [14], the target named is HOXA2 (Homo sapiens, UniProt O43364 129-215).
The target of assay [15] is ALX4 (Homo sapiens, UniProt Q9H161 200-286).
The target in assay [16] is ALX4 (Homo sapiens, UniProt Q9H161 200-286, Q225E).
The target in assay [17] is T3, PAX4 (Homo sapiens, UniProt O43316 9-242, R200K).
T3 sequence: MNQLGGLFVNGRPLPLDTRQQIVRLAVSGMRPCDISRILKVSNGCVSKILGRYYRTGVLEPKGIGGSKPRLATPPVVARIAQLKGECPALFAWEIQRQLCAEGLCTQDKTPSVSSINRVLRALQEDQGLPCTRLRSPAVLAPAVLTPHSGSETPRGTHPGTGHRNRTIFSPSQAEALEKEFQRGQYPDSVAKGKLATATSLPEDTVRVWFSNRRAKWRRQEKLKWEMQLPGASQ

For assay [18], the target named is T4, PAX4 (Homo sapiens, UniProt O43316 9-242).
T4 sequence: T3 sequence with K192R

In assay [19] the target is T5, PAX4 (Homo sapiens, UniProt O43316 9-242, R200Q).
T5 sequence: T3 sequence with K192Q

Assay [20] concerns the target T6, PAX4 (Homo sapiens, UniProt O43316 9-242, F177V).
T6 sequence: T3 sequence with F169V, K192R

Assay [21] addresses T7, PAX4 (Homo sapiens, UniProt O43316 9-242, F177Y).
T7 sequence: T3 sequence with F169Y, K192R

Assay [22] deals with T8, PAX4 (Homo sapiens, UniProt O43316 9-242, R227W).
T8 sequence: T3 sequence with K192R, R219W

The target in assay [23] is HOXC9 (Homo sapiens, UniProt P31274 178-260, K195R).
In assay [24] the target is HOXB6 (Homo sapiens, UniProt P17509 132-218, K202E).
Assay [25] has as its target HOXC9 (Homo sapiens, UniProt P31274 178-260).
The target of assay [26] is ALX1 (Homo sapiens, UniProt Q15699 118-204, L144V).
Assay [27] deals with ALX3 (Homo sapiens, UniProt O95076 139-225, N203Q).
For assay [28], the target named is HOXC9 (Homo sapiens, UniProt P31274 178-260, R193K).
For assay [29], the target named is ALX1 (Homo sapiens, UniProt Q15699 118-204, L144R).
The target in assay [30] is ALX3 (Homo sapiens, UniProt O95076 139-225).
The target of assay [31] is ALX3 (Homo sapiens, UniProt O95076 139-225, L168Q).
In assay [32] the target is HOXC9 (Homo sapiens, UniProt P31274 178-260, R222W).
Assay [33] has as its target ALX3 (Homo sapiens, UniProt O95076 139-225, L168V).
The target of assay [34] is ALX1 (Homo sapiens, UniProt Q15699 118-204).
For assay [35], the target named is ALX3 (Homo sapiens, UniProt O95076 139-225, N203S).
In assay [36] the target is HOXB6 (Homo sapiens, UniProt P17509 132-218).
HOXB6 (Homo sapiens, UniProt P17509 132-218), sequence (P17509 132-218): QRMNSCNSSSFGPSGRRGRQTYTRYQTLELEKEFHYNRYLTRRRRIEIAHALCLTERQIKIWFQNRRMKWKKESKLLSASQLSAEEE

HOXA4 (Homo sapiens, UniProt Q00056 201-287, W262R), sequence (Q00056 201-287 W262R): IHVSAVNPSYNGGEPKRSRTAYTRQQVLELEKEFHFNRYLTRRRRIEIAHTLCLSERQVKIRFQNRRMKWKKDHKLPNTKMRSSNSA
HOXA4 (Homo sapiens, UniProt Q00056 201-287), sequence (Q00056 201-287): as the sequence (Q00056 201-287 W262R) above, with R62W counted along it
HOXA4 (Homo sapiens, UniProt Q00056 201-287, W262F), sequence (Q00056 201-287 W262F): as the sequence (Q00056 201-287 W262R) above, with R62F counted along it
HOXA4 (Homo sapiens, UniProt Q00056 201-287, R217L), sequence (Q00056 201-287 R217L): as the sequence (Q00056 201-287 W262R) above, with R17L, R62W counted along it
HOXC10 (Homo sapiens, UniProt Q9NYD6 254-340), sequence (Q9NYD6 254-340): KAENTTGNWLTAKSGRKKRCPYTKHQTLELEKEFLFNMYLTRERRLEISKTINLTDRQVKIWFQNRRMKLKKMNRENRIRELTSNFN
HOXC10 (Homo sapiens, UniProt Q9NYD6 254-340, K271E), sequence (Q9NYD6 254-340 K271E): as the sequence (Q9NYD6 254-340) above, with K18E counted along it
HOXC9 (Homo sapiens, UniProt P31274 178-260, K195R), sequence (P31274 178-260 K195R): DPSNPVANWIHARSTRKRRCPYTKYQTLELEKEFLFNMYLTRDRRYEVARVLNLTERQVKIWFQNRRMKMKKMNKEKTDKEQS
ALX4 (Homo sapiens, UniProt Q9H161 200-286, Q225E), sequence (Q9H161 200-286 Q225E): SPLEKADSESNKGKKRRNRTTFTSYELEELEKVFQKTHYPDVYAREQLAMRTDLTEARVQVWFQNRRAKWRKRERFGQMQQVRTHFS
HOXC9 (Homo sapiens, UniProt P31274 178-260), sequence (P31274 178-260): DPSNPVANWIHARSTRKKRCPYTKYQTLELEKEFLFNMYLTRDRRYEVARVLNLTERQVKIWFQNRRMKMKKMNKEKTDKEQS
ALX3 (Homo sapiens, UniProt O95076 139-225, N203Q), sequence (O95076 139-225 N203Q): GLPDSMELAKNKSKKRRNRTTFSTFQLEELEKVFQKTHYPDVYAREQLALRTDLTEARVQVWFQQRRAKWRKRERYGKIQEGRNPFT
HOXA2 (Homo sapiens, UniProt O43364 129-215, Y150S), sequence (O43364 129-215 Y150S): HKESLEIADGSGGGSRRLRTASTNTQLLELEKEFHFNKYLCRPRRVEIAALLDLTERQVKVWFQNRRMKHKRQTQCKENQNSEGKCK
ALX3 (Homo sapiens, UniProt O95076 139-225), sequence (O95076 139-225): as the sequence (O95076 139-225 N203Q) above, with Q65N counted along it
HOXA2 (Homo sapiens, UniProt O43364 129-215, R185T), sequence (O43364 129-215 R185T): as the sequence (O43364 129-215 Y150S) above, with S22Y, R57T counted along it
ALX3 (Homo sapiens, UniProt O95076 139-225, L168V), sequence (O95076 139-225 L168V): as the sequence (O95076 139-225 N203Q) above, with L30V, Q65N counted along it
PRRX1 (Homo sapiens, UniProt P54821 80-166, F113S), sequence (P54821 80-166 F113S): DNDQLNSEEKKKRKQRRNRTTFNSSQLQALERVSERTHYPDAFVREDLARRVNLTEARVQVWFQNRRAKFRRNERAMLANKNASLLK
ALX1 (Homo sapiens, UniProt Q15699 118-204, L144R), sequence (Q15699 118-204 L144R): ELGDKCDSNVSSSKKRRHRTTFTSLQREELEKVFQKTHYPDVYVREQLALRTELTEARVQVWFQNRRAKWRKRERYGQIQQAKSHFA
ALX4 (Homo sapiens, UniProt Q9H161 200-286), sequence (Q9H161 200-286): as the sequence (Q9H161 200-286 Q225E) above, with E26Q counted along it
ALX1 (Homo sapiens, UniProt Q15699 118-204), sequence (Q15699 118-204): as the sequence (Q15699 118-204 L144R) above, with R27L counted along it
ALX3 (Homo sapiens, UniProt O95076 139-225, N203S), sequence (O95076 139-225 N203S): as the sequence (O95076 139-225 N203Q) above, with Q65S counted along it
HOXA2 (Homo sapiens, UniProt O43364 129-215), sequence (O43364 129-215): as the sequence (O43364 129-215 Y150S) above, with S22Y counted along it
PRRX1 (Homo sapiens, UniProt P54821 80-166), sequence (P54821 80-166): as the sequence (P54821 80-166 F113S) above, with S34F counted along it
HOXC9 (Homo sapiens, UniProt P31274 178-260, R193K), sequence (P31274 178-260 R193K): as the sequence (P31274 178-260) above, with R16K counted along it
HOXB6 (Homo sapiens, UniProt P17509 132-218, K202E), sequence (P17509 132-218 K202E): as the sequence (P17509 132-218) above, with K71E counted along it
ALX3 (Homo sapiens, UniProt O95076 139-225, L168Q), sequence (O95076 139-225 L168Q): as the sequence (O95076 139-225 N203Q) above, with L30Q, Q65N counted along it
HOXA2 (Homo sapiens, UniProt O43364 129-215, R185K), sequence (O43364 129-215 R185K): as the sequence (O43364 129-215 Y150S) above, with S22Y, R57K counted along it
HOXC9 (Homo sapiens, UniProt P31274 178-260, R222W), sequence (P31274 178-260 R222W): as the sequence (P31274 178-260) above, with R45W counted along it
ALX1 (Homo sapiens, UniProt Q15699 118-204, L144V), sequence (Q15699 118-204 L144V): as the sequence (Q15699 118-204 L144R) above, with R27V counted along it

Turning to GCCCCGAC, the binding signal with HOXA4 [1] was 9.84 upbm affinity estimate (log intensity, higher = more binding, comparable within an allelic series); in the assay with HOXC10 [2], 10.1 upbm affinity estimate (log intensity, higher = more binding, comparable within an allelic series); with PRRX1 [3], 9.25 upbm affinity estimate (log intensity, higher = more binding, comparable within an allelic series); in the assay with HOXA2 [4] it was 7.21 upbm affinity estimate (log intensity, higher = more binding, comparable within an allelic series); in the assay with HOXA4 [5], 9.94 upbm affinity estimate (log intensity, higher = more binding, comparable within an allelic series); in the assay with NKX2-6 [6], 9.63 upbm affinity estimate (log intensity, higher = more binding, comparable within an allelic series). The binding signal in the assay with HOXA2 [7] is 10.4 upbm affinity estimate (log intensity, higher = more binding, comparable within an allelic series); in the assay with HOXA4 [8], 9.87 upbm affinity estimate (log intensity, higher = more binding, comparable within an allelic series); with HOXC10 [9] it was 10.1 upbm affinity estimate (log intensity, higher = more binding, comparable within an allelic series); with NKX2-6 [10] it was 9.35 upbm affinity estimate (log intensity, higher = more binding, comparable within an allelic series); in the assay with HOXA2 [11], 10.5 upbm affinity estimate (log intensity, higher = more binding, comparable within an allelic series); with HOXA4 [12] it was 10.1 upbm affinity estimate (log intensity, higher = more binding, comparable within an allelic series). The binding signal with PRRX1 [13] was 9.52 upbm affinity estimate (log intensity, higher = more binding, comparable within an allelic series); in the assay with HOXA2 [14] it was 7.3 upbm affinity estimate (log intensity, higher = more binding, comparable within an allelic series).

On to CCGAAGGC, for which the binding signal with HOXA4 [1] was 9.78 upbm affinity estimate (log intensity, higher = more binding, comparable within an allelic series); with ALX4 [15], 8.05 upbm affinity estimate (log intensity, higher = more binding, comparable within an allelic series); with ALX4 [16], 8.35 upbm affinity estimate (log intensity, higher = more binding, comparable within an allelic series); in the assay with HOXA4 [5], 9.88 upbm affinity estimate (log intensity, higher = more binding, comparable within an allelic series); with HOXA4 [8], 9.96 upbm affinity estimate (log intensity, higher = more binding, comparable within an allelic series); with HOXA4 [12] it was 9.89 upbm affinity estimate (log intensity, higher = more binding, comparable within an allelic series).

CCCTCTCG: the binding signal was 9.84 upbm affinity estimate (log intensity, higher = more binding, comparable within an allelic series) with HOXA4 [1]; 10.1 upbm affinity estimate (log intensity, higher = more binding, comparable within an allelic series) with HOXC10 [2]; 9.86 upbm affinity estimate (log intensity, higher = more binding, comparable within an allelic series) with HOXA4 [5]; 9.81 upbm affinity estimate (log intensity, higher = more binding, comparable within an allelic series) with HOXA4 [8]; 10.1 upbm affinity estimate (log intensity, higher = more binding, comparable within an allelic series) with HOXC10 [9]; 9.89 upbm affinity estimate (log intensity, higher = more binding, comparable within an allelic series) with HOXA4 [12].

Consider GCACCACC, for which the binding signal was 9.87 upbm affinity estimate (log intensity, higher = more binding, comparable within an allelic series) with HOXA4 [1]; 9.27 upbm affinity estimate (log intensity, higher = more binding, comparable within an allelic series) with PAX4 [17]; 9.29 upbm affinity estimate (log intensity, higher = more binding, comparable within an allelic series) in the assay with PAX4 [18]; 9.72 upbm affinity estimate (log intensity, higher = more binding, comparable within an allelic series) with HOXA4 [5]; 9.35 upbm affinity estimate (log intensity, higher = more binding, comparable within an allelic series) with PAX4 [19]; 9.29 upbm affinity estimate (log intensity, higher = more binding, comparable within an allelic series) in the assay with PAX4 [20]. Also, the binding signal in the assay with HOXA4 [8] was 9.72 upbm affinity estimate (log intensity, higher = more binding, comparable within an allelic series); with PAX4 [21] it was 9.28 upbm affinity estimate (log intensity, higher = more binding, comparable within an allelic series); with PAX4 [22] it was 9.35 upbm affinity estimate (log intensity, higher = more binding, comparable within an allelic series); with HOXA4 [12] it was 9.79 upbm affinity estimate (log intensity, higher = more binding, comparable within an allelic series).

With CCGGACGG, the binding signal is 9.78 upbm affinity estimate (log intensity, higher = more binding, comparable within an allelic series) with HOXA4 [1]; 9.56 upbm affinity estimate (log intensity, higher = more binding, comparable within an allelic series) in the assay with HOXC9 [23]; 8.96 upbm affinity estimate (log intensity, higher = more binding, comparable within an allelic series) with HOXB6 [24]; 9.81 upbm affinity estimate (log intensity, higher = more binding, comparable within an allelic series) in the assay with HOXA4 [5]; 9.65 upbm affinity estimate (log intensity, higher = more binding, comparable within an allelic series) with HOXC9 [25]; 6.5 upbm affinity estimate (log intensity, higher = more binding, comparable within an allelic series) with ALX1 [26]. Besides, the binding signal was 7.77 upbm affinity estimate (log intensity, higher = more binding, comparable within an allelic series) with ALX3 [27]; 9.6 upbm affinity estimate (log intensity, higher = more binding, comparable within an allelic series) in the assay with HOXC9 [28]; 6.53 upbm affinity estimate (log intensity, higher = more binding, comparable within an allelic series) in the assay with ALX1 [29]; 9.9 upbm affinity estimate (log intensity, higher = more binding, comparable within an allelic series) with HOXA4 [8]; 7.87 upbm affinity estimate (log intensity, higher = more binding, comparable within an allelic series) in the assay with ALX3 [30]; 7.82 upbm affinity estimate (log intensity, higher = more binding, comparable within an allelic series) with ALX3 [31]. The binding signal was 9.76 upbm affinity estimate (log intensity, higher = more binding, comparable within an allelic series) with HOXC9 [32]; 7.73 upbm affinity estimate (log intensity, higher = more binding, comparable within an allelic series) in the assay with ALX3 [33]; 6.67 upbm affinity estimate (log intensity, higher = more binding, comparable within an allelic series) with ALX1 [34]; 9.82 upbm affinity estimate (log intensity, higher = more binding, comparable within an allelic series) in the assay with HOXA4 [12]; 7.72 upbm affinity estimate (log intensity, higher = more binding, comparable within an allelic series) with ALX3 [35]; 9.05 upbm affinity estimate (log intensity, higher = more binding, comparable within an allelic series) in the assay with HOXB6 [36].
